In article PMC4336329 (PLoS ONE, 2015):
Out of some 310,000 compounds screened, about 14,000 (4.5%) showed an effect of 50% or more. Effects have a minus sign here. The list comes from a sample in which strong results are over-represented; it also holds similar structures and randomly drawn compounds.

These molecules were tested against human ether-à-go-go-related gene (hERG) potassium channel (human, UniProt Q12809) (assay: primary screen, population patch clamp on CHO cells stably expressing hERG; higher = less effect of the substance).
human ether-à-go-go-related gene (hERG) potassium channel, sequence (Q12809 whole entry, looked up): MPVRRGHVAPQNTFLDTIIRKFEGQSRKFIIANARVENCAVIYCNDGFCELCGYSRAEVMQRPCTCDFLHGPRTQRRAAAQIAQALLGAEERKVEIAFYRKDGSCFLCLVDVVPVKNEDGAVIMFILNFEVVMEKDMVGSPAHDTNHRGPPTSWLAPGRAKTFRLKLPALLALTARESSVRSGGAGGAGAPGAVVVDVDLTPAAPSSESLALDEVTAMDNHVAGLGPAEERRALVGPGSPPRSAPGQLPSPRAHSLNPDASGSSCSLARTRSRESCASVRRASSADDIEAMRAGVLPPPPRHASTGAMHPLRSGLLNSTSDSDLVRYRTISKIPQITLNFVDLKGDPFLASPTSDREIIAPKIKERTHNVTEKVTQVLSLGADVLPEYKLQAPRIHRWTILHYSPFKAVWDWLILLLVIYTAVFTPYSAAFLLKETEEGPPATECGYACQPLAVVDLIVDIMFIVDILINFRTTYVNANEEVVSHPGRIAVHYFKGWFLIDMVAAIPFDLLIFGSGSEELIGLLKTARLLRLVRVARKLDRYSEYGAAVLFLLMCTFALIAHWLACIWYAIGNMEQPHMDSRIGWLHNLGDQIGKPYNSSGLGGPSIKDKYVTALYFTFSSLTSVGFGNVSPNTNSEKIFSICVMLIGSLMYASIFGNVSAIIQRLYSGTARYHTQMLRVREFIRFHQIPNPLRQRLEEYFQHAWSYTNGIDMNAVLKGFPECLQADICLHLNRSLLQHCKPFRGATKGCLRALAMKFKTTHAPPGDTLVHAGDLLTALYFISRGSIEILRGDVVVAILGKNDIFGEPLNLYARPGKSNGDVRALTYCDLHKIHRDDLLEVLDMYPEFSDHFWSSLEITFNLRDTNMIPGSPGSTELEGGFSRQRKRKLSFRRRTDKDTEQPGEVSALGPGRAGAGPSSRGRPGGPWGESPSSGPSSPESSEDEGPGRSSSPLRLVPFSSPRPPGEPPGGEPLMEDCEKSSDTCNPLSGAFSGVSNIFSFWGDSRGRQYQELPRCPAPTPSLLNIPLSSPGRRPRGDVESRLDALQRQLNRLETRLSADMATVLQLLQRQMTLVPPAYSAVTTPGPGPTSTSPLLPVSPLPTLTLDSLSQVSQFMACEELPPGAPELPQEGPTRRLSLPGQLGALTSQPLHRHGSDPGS
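Note: peak tail current of the secondary pulse compared with the same well before compound.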

First: Cc1cccc(NC(=O)C2C(c3ccccc3)C2(Cl)Cl)c1 (stereo not shown)
Second: Cc1ccc(CNC(=O)CN(c2cccc([N+](=O)[O-])c2)S(=O)(=O)c2ccccc2)cc1
The “hERG current change (%, negative = inhibition) at 10uM” value of the first is higher: -5.35% for the first, -25% for the second.

Compared with `CC1CCCCN1CCNc1nc(=S)[nH]c2ccccc12` (stereo not shown), `CC1CCCCN1CCCNc1c(C=O)c(=O)[nH]c2ccccc12` (stereo not shown) is higher in “hERG current change (%, negative = inhibition) at 10uM” value: -67.5% for the first, -3.96% for the second.

Going from `S=c1nc(NCCc2ccccc2Cl)c2ccccc2[nH]1` to `COc1ccc(CCN(C)Cc2cccc3ccccc23)cc1OC`, the “hERG current change (%, negative = inhibition) at 10uM” value falls from 20% to -73.8%.

First: Cc1nc2ccccc2c(=O)n1/N=C/c1ccccn1
Second: Cc1ccc(S(=O)(=O)Nc2cccc3cccnc23)cc1
The “hERG current change (%, negative = inhibition) at 10uM” value of the first is higher: -3.77% for the first, -12.1% for the second.

First: Cc1ccc(S(=O)(=O)N2CCOC2CNC(=O)C(=O)NCCN2CCOCC2)cc1 (stereo not shown)
Second: Cc1ccc(C(=O)Nc2nnc(S(=O)(=O)N3CCN(c4ccc(F)cc4)CC3)s2)cc1
The “hERG current change (%, negative = inhibition) at 10uM” value of the first is higher: 10.6% for the first, 2.59% for the second.

First: COc1ccccc1OCC(O)COC(N)=O (stereo not shown)
Second: COc1ccccc1OCC(O)Cn1nc(C)cc1C (stereo not shown)
The “hERG current change (%, negative = inhibition) at 10uM” value of the first is higher: 10.3% for the first, 9.76% for the second.

First: CCCCCn1c(=N)n(CC(O)COc2ccccc2OC)c2ccccc21 (stereo not shown)
Second: CCCCCn1c(=N)n(CC(O)COc2ccccc2OC)c2ccccc21.Cl (stereo not shown)
The “hERG current change (%, negative = inhibition) at 10uM” value of the first is higher: -75.9% for the first, -81.1% for the second.

Going from `COc1ccc2c(C)nc(Nc3nc(C)cc(C)n3)nc2c1` to `COc1cc(-c2noc(C)c2C#Cc2ccccn2)cc(OC)c1OC`, the “hERG current change (%, negative = inhibition) at 10uM” value falls from 5.64% to -29%.

Compared with `COc1cc(C2(c3ccc(O)c(OC)c3)C(=O)N(C)c3ccc(C)cc32)ccc1O`, `COc1cc(C2(c3ccc(O)c(OC)c3)C(=O)N(C)c3ccc(Br)cc32)ccc1O` is lower in “hERG current change (%, negative = inhibition) at 10uM” value: -19% for the first, -52.6% for the second.

Compared with `Cc1cc(C2(c3ccc(O)c(C)c3)C(=O)N(C)c3ccc(Br)cc32)ccc1O`, `COc1ccc(CCN(C)Cc2c(O)ccc3cc(Br)ccc23)cc1OC` is lower in “hERG current change (%, negative = inhibition) at 10uM” value: -2.28% for the first, -59.5% for the second.

First: COC(=O)c1c(NC(=O)C(=O)N2CCOCC2)sc2c1CCCC2
Second: CCOC(=O)c1c(NC(=O)C2C3CCC(O3)C2C(=O)O)sc2c1CCC(CC)C2 (stereo not shown)
The “hERG current change (%, negative = inhibition) at 10uM” value of the first is higher: 7.47% for the first, -21.1% for the second.

Going from `CC1CN(C(=O)c2ccccc2OCc2ccc(Cl)cc2Cl)CC(C)O1` (stereo not shown) to `COCC1CCN(C(=O)c2cc(COc3ccc(F)cc3F)on2)C1` (stereo not shown), the “hERG current change (%, negative = inhibition) at 10uM” value rises from -37.7% to -13.2%.

Compared with `CC(NC(=O)COC(=O)c1ccc(N(C)C)cc1)c1ccccc1` (stereo not shown), `COc1ccc(CCN(C)C(=O)CNC(=O)Cc2cccc3ccccc23)cc1OC` is lower in “hERG current change (%, negative = inhibition) at 10uM” value: 3.44% for the first, -1.9% for the second.

First: CC(=O)N(c1ccccc1)c1nc(C)cc(C)c1C#N
Second: Cc1ccc(S(=O)(=O)N(CC(=O)Nc2cccnc2)c2ccccc2C)cc1
The “hERG current change (%, negative = inhibition) at 10uM” value of the first is higher: 12.1% for the first, -16.4% for the second.

Going from `COc1cc(-c2noc(C)c2C#CCO)cc(OC)c1OC` to `COc1cc(-c2noc(C)c2C#Cc2nccn2C)cc(OC)c1OC`, the “hERG current change (%, negative = inhibition) at 10uM” value falls from 6.47% to -53.4%.

Compared with `O=Cc1cn(CCC(=O)O)nc1-c1cccc(Br)c1`, `COc1ccc2cc(Br)ccc2c1CC(=O)N(C)C` is lower in “hERG current change (%, negative = inhibition) at 10uM” value: 24.2% for the first, 10.7% for the second.

First: O=C(CN(c1cccc([N+](=O)[O-])c1)S(=O)(=O)c1ccccc1)NCc1ccccc1
Second: O=C(CN(c1cccc([N+](=O)[O-])c1)S(=O)(=O)c1ccccc1)NCc1cccnc1
The “hERG current change (%, negative = inhibition) at 10uM” value of the first is lower: -68.5% for the first, -42.2% for the second.

Compared with `Cc1ccc(S(=O)(=O)N(CC(=O)Nc2cccnc2)c2cccc([N+](=O)[O-])c2)cc1`, `Cc1ccc(S(=O)(=O)N(CC(=O)Nc2cccnc2)c2cccc(Br)c2)cc1` is higher in “hERG current change (%, negative = inhibition) at 10uM” value: -56.6% for the first, -11.5% for the second.

First: COc1ccc(N(CC(=O)Nc2cccnc2)S(=O)(=O)c2ccc(C)cc2)cc1Cl
Second: Cc1ccc(S(=O)(=O)N(CC(=O)Nc2cccnc2)c2ccc(Br)cc2)cc1
The “hERG current change (%, negative = inhibition) at 10uM” value of the first is higher: -16.9% for the first, -50.3% for the second.

Going from `CCOc1ccc(N(CC(=O)Nc2cccnc2)S(=O)(=O)c2ccc(C)cc2)cc1` to `COc1ccc(OCCN(C)Cc2c(O)ccc3ccccc23)cc1`, the “hERG current change (%, negative = inhibition) at 10uM” value rises from -5.5% to 19%.

First: Cc1cc(C)c2cc(C#N)c(NCCCNC(=O)CCC(=O)O)nc2c1
Second: Cc1nn(CC(=O)NCc2ccccn2)c(C)c1[N+](=O)[O-]
The “hERG current change (%, negative = inhibition) at 10uM” value of the first is higher: 12.2% for the first, -10.9% for the second.

Going from `COc1ccc(N=CC2=C(Nc3ccc(OC)cc3)c3c(C)nn(-c4ccccn4)c3CC2)cc1` to `COc1ccc(CN(C)Cc2c(O)ccc3ccccc23)cc1`, the “hERG current change (%, negative = inhibition) at 10uM” value falls from -16.4% to -24.7%.

Going from `COc1ccc(CCN(C)Cc2c(O)ccc3ccccc23)cc1OC` to `COc1ccc(CN(C)Cc2c(O)ccc3cc(Br)ccc23)cc1OC`, the “hERG current change (%, negative = inhibition) at 10uM” value rises from -74% to -37.3%.

Going from `COc1cc(CN(C)Cc2cccc3ccccc23)cc([N+](=O)[O-])c1O` to `COc1ccc(S(=O)(=O)NCCOc2ccccc2)cc1F`, the “hERG current change (%, negative = inhibition) at 10uM” value falls from 11.9% to 8.52%.

Going from `Cc1ccc(C(=O)NCC(=O)OCCOc2cccc(Cl)c2)cc1` to `Cc1ccc(NC(=O)COC(=O)c2ccc(Cl)nc2)cc1S(=O)(=O)N1CCCCC1`, the “hERG current change (%, negative = inhibition) at 10uM” value rises from -7.72% to 15.2%.

First: Cc1nn(C)c2ncc(C(N)=O)c(Oc3ccc(Cl)cc3)c12
Second: CC(C)NC(=O)Cn1nnc(-c2ccc(Cl)cc2)n1
The “hERG current change (%, negative = inhibition) at 10uM” value of the first is higher: 7.24% for the first, 4.9% for the second.

Compared with `O=C(CSc1nc(Nc2ccccc2)nc(N2CCOCC2)n1)Nc1ccc([N+](=O)[O-])cc1`, `O=C(Nc1ccccc1C(=O)N1CCN(CCO)CC1)c1cccc([N+](=O)[O-])c1` is lower in “hERG current change (%, negative = inhibition) at 10uM” value: 9.65% for the first, 7% for the second.

`COc1ccc([C@@H]2[C@H]3C(=O)N(c4cccc(C(F)(F)F)c4)C(=O)[C@H]3ON2C)cc1` was tested, and the “hERG current change (%, negative = inhibition) at 10uM” value was -12.1%.
